Assay results from PubChem BioAssay (Tox21).
Several values for one entry are separate records, joined by “and”; a condition that tells them apart may be missing. Identical values can stand only once. Inconclusive results are not listed. Activity calls are given as the source filed them. Unless noted, calls come from the whole dose curve; as a rule, active = well fitted curve in the direction sought with a large enough effect in the repeat runs; inconclusive = weak or mixed curves; inactive = no such curve, though single readings can be large; an effect the other way counts as inactive or inconclusive.

Legend:
[1] = Caspase-3/7 induction in HepG2 cells by small molecules, qHTS assay (AID 1346978); note: nearly all actives have a fitted effect of over 15% in size; note: potency is the fitted concentration of half-maximal effect
Procedure, shortened: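 Caspase-3/7 induction was measured by Caspase-Glo 3/7 luminescence (30 min, room temperature) after a 17 hr compound exposure of wild-type HepG2 cells seeded at 2,000 per well and pre-incubated 5 hr.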

[2] = Caspase-3/7 induction in CHO-K1 cells by small molecules, qHTS assay (AID 1346980); note: nearly all actives have a fitted effect of over 15% in size
Procedure, shortened: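 Luminescent Caspase-Glo 3/7 read (30min, room temperature) quantified apoptosis induction. Cells were wild-type CHO-K1, treated with compound for 17hr at 37 C and 5% CO2.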

[3] = target: Nuclear receptor subfamily 1 group I member 2 (Homo sapiens) (UniProt O75469); test: Human pregnane X receptor (PXR) small molecule agonists, qHTS assay (AID 1346982); note: nearly all actives have a fitted effect of over 35% in size; note: potency is the fitted concentration of half-maximal effect
Procedure, shortened: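 Stable HepG2 line reporting PXR-mediated CYP3A4 expression via luciferase. Treatment: 24 hr with compounds in DMSO at 37 C. Detection: ONE-Glo luminescence.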

[4] = target: Acetylcholinesterase (Homo sapiens) (UniProt P22303); test: Acetylcholinesterase (AChE) small molecule antagonists: colormetric cell-based qHTS assay (AID 1347395; calls by dose curve; note: nearly all actives have a fitted effect of over 30% in size; note: potency is the fitted concentration of half-maximal effect)
Procedure, shortened: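 Neuroblastoma line SH-SY5Y supplied the enzyme; cells were preincubated with compound for 30 min at 37 C and 5% CO2. Acetylthiocholine with DTNB was then added for 90 min at 37 C, and thiocholine was measured by colour.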

[5] = target: Acetylcholinesterase (Homo sapiens) (UniProt P22303); test: Acetylcholinesterase (AChE) small molecule antagonists: enzyme-based qHTS assay (AID 1347397; calls by dose curve; note: nearly all actives have a fitted effect of over 55% in size); details: Potency: AChE enzyme activity inhibition
Procedure, shortened: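 Colorimetric DTNB readout of acetylthiocholine hydrolysis, 10 min at room temperature, after 30 min room-temperature exposure of 50 mU/mL recombinant human enzyme to compound; DMSO vehicle control.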

[6] = target: Acetylcholinesterase (Homo sapiens) (UniProt P22303); test: Acetylcholinesterase (AChE) small molecule antagonists: fluorescence cell-based qHTS assay (AID 1347398; calls by dose curve; note: nearly all actives have a fitted effect of over 50% in size); details: Potency: AChE activity
Procedure, shortened: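 Cellular AChE activity read as thiocholine from acetylthiocholine hydrolysis, detected by Thiolite Green fluorescence at 490/520 nm after 40 min at room temperature. Compounds were pre-incubated 30 min at 37 C on adherent SH-SY5Y cells.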

[7] = Caspase-3/7 induction in HepG2 cells by small molecules, qHTS cell viability counter screen (AID 1346981); note: nearly all actives have a fitted effect of over 30% in size; note: potency is the fitted concentration of half-maximal effect
Procedure, shortened: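 Treatment of HepG2 cells with DMSO-delivered compounds ran 16 hr at 37 C following a 5-hr pre-incubation of 2,000 cells/well. CellTiter-Fluor fluorescence, read after 1 hr, served as the viability measure in a qHTS format.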

[8] = Caspase-3/7 induction in CHO-K1 cells by small molecules, qHTS cell viability counter screen (AID 1346979); note: nearly all actives have a fitted effect of over 35% in size; note: potency is the fitted concentration of half-maximal effect
Procedure, shortened: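 To flag cytotoxic compounds, treated CHO-K1 wild-type cells were given CellTiter-Fluor at 16hr and read fluorescently after 1hr at 37C; the caspase-3/7 luminescence was measured in these same wells.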

[9] = target: Nuclear receptor subfamily 1 group I member 2 (Homo sapiens) (UniProt O75469); test: CYP3A4 induction through human pregnane X receptor (PXR) by small molecules, qHTS assay (AID 1346984); note: potency is the fitted concentration of half-maximal effect; nearly all actives have a fitted effect of over 40% in size
Procedure, shortened: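 After 24 h at 37C with compound, DPX-2 cells (HepG2, co-transfected PXR response element and CYP3A4 promoter-luciferase) got 3uM final P450-Glo Luciferin-IPA for 3 h; One-Glo luminescence followed.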

[10] = target: Nuclear receptor subfamily 1 group I member 2 (Homo sapiens) (UniProt O75469); test: Human pregnane X receptor (PXR) activation by small molecules, qHTS assay (AID 1346985); note: potency is the fitted concentration of half-maximal effect; nearly all actives have a fitted effect of over 40% in size
Procedure, shortened: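 DPX-2 cells (HepG2 co-transfected with a PXR response element and a CYP3A4-promoter luciferase construct) were seeded at 2,000 per well, rested 5 hr at 37C, then exposed to DMSO-dissolved compounds for 24 hr. Activation was read as luciferase luminescence.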

Measured: Potency

Acetylcholinesterase (Homo sapiens), sequence (P22303 whole entry, looked up): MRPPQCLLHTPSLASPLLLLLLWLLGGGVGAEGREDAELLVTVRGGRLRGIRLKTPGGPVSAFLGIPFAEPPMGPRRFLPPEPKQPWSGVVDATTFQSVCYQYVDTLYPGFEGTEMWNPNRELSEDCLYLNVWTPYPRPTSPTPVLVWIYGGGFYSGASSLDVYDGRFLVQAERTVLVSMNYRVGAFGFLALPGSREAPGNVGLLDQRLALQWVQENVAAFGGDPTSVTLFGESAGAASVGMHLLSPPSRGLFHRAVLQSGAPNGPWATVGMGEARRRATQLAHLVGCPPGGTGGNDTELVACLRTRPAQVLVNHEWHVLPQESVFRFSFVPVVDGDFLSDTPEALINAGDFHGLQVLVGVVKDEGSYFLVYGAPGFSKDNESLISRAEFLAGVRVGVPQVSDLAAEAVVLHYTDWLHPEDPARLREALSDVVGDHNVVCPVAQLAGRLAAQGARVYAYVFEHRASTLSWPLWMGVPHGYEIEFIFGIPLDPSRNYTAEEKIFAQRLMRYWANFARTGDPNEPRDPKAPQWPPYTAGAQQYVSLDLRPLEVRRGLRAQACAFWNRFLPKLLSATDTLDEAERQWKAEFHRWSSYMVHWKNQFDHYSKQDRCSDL
Nuclear receptor subfamily 1 group I member 2 (Homo sapiens), sequence (O75469 whole entry, looked up): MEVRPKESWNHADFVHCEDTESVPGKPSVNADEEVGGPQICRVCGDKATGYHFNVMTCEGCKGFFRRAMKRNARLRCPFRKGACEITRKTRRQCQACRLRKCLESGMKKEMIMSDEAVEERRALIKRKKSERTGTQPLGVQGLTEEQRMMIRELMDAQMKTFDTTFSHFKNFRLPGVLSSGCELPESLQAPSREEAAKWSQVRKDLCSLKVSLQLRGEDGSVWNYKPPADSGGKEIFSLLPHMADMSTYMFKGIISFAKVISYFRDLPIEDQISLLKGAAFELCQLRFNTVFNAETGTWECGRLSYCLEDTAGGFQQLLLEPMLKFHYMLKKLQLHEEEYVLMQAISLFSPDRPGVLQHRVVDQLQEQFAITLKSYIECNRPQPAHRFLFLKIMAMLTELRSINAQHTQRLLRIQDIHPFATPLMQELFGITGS

Oc1c(Br)c(Br)c(Br)c(Br)c1Br
active: [3] 61.5 µM
inactive: [1] | [2] | [4] | [5] | [6]

CC[C@H]1C[C@@H]2C[C@H]3c4[nH]c5ccc(OC)cc5c4CCN(C2)[C@@H]13
inactive: [1] | [2] | [3] | [4] | [5]

C=CCOC(N)=O
inactive: [1] | [2] | [7] | [5] | [6]

COP(N)(=S)OC
active: [4] 63.3 µM
not listed: [8] | [9] | [10]
inactive: all other assays above

O=[N+]([O-])c1cc([N+](=O)[O-])c2ccccc2c1
inactive: [1] | [2] | [5]

CC1(C)CN=C(NN=C(/C=C/c2ccc(C(F)(F)F)cc2)/C=C/c2ccc(C(F)(F)F)cc2)NC1
inactive: [2] | [4] | [5] | [6]
active: [1] 12.2 µM | [7] 19.3 µM

ClC(Cl)=C(Cl)Cl
not listed: [8] | [9] | [10]
inactive: all other assays above

O=c1c(C2CC(c3ccc(-c4ccc(Br)cc4)cc3)Cc3ccccc32)c(O)sc2ccccc12 (stereo not drawn)
active: [3] 18.8 µM
inactive: [1] | [2] | [4] | [5] | [6]

CN(C)c1ccc(N=Nc2ccccc2)cc1
inactive: [1] | [2] | [4] | [5] | [6]
active: [7] 48.6 µM | [3] 7.7 µM

NC(=O)CCl
not listed: [8] | [9] | [10]
inactive: all other assays above

Cc1cc(Cl)ccc1O[C@H](C)C(=O)O
inactive: [1] | [2] | [7] | [4] | [6]

CNC(C)Cc1ccc2c(c1)OCO2 (stereo not drawn)
inactive: [8] | [2] | [7] | [4] | [5] | [6]

Clc1ccc(COC(Cn2ccnc2)c2ccc(Cl)cc2Cl)cc1 (stereo not drawn)
inactive: [2] | [4] | [6]
active: [8] 22.7 µM and 27.2 µM and 23.7 µM | [7] 50.8 µM and 54.3 µM | [3] 6.4 µM and 7.66 µM and 7.5 µM

Nc1ccccc1C(=O)Oc1ccc2ccccc2c1
inactive: [1] | [7] | [4] | [5] | [6]
active: [3] 27.3 µM

CN(C)[C@@H]1C(=O)C(C(N)=O)=C(O)[C@@]2(O)C(=O)C3=C(O)c4c(O)ccc(Cl)c4[C@@](C)(O)[C@H]3C[C@@H]12
inactive: [2]
active: [8] 27.9 µM

C[C@@H](Oc1ccc(Cl)cc1Cl)C(=O)O
inactive: [1] | [7] | [3] | [4] | [5] | [6]

O=C(NC(=O)c1c(F)cccc1F)Nc1cc(Cl)c(OC(F)(F)C(F)F)c(Cl)c1
not listed: [1] | [9] | [10]
inactive: all other assays above

O=C(O)COc1nc(Cl)c(Cl)cc1Cl
inactive: [1] | [3] | [4] | [6]

CC(C)CC(C)N (stereo not drawn)
inactive: [8] | [2] | [7] | [4] | [5] | [6]

OC(c1ccc(Cl)cc1)(c1ccc(Cl)cc1)C(Cl)(Cl)Cl
active: [3] 24.3 µM
inactive: [1] | [7] | [4] | [6]

ClC1=C(Cl)C2(Cl)C3C(Cl)C=CC3C1(Cl)C2(Cl)Cl (stereo not drawn)
inactive: [1] | [7] | [5] | [6]

CC(C)OC(=O)C(O)(c1ccc(Cl)cc1)c1ccc(Cl)cc1
inactive: [1] | [7] | [4] | [5] | [6]

Oc1ccc(C2(c3ccc(O)cc3)CCCCC2)cc1
inactive: [2] | [6]
active: [8] 57.9 µM | [7] 51.6 µM | [3] 13 µM

CCCCCCCCCCCCCN1CC(C)OC(C)C1 (stereo not drawn)
inactive: [1] | [7] | [3] | [4] | [5] | [6]

CC(C)CCCCCCCOP(=O)(Oc1ccccc1)Oc1ccccc1
inactive: [1] | [7] | [4] | [5]
active: [3] 6.89 µM

C=CC(=O)OCC(COC(=O)C=C)(COC(=O)C=C)COC(=O)C=C
inactive: [4] | [6]
active: [1] 15.4 µM | [7] 15.4 µM

O=[N+]([O-])c1cc(Cl)ccc1Cl
inactive: [1] | [7] | [3] | [4] | [5] | [6]

SCc1ccco1
inactive: [1] | [7] | [3] | [4] | [5] | [6]

CCOC(=O)C1(c2ccccc2)CCN(CCC(C#N)(c2ccccc2)c2ccccc2)CC1
active: [3] 3.35 µM | [9] 1.41 µM | [10] 1.12 µM
not listed: [2] | [8]
inactive: all other assays above

CC(Cl)CN(C)C (stereo not drawn)
not listed: [1] | [9] | [10]
inactive: all other assays above
